Measured values from PubChem BioAssay AID1159580 (chemical genetic matrix, 2015).
“And” between values parts separate entries of the source, which are not always exact repeats. Identical values can stand only once. About 2,000 (36%) of roughly 5,500 compounds were called active. Not shown: some 18% with an inconclusive outcome. Cut-off read from the data, not from the text of the source: active = normalized growth mostly below about 0.91 (no sharp cut-off); inconclusive = no clear call, values can overlap the other calls; inactive = mostly above about 0.92. The list shows a part of the results.

Experiment: chemical genetic growth profiling, strain panel (AID 1159580);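 note: tested at 20 µM; growth read once vehicle control cultures reached saturation at 30 °C; 1 = growth at the plate median or of vehicle wells; lower values mean less growth of the strain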
Details: S. cerevisiae deletion strains, growth OD

Measured: normalized growth

CCN(CC)CCOc1ccc(/C(=C(\Cl)c2ccccc2)c2ccccc2)cc1
inactive: locus YHR079C, strain IRE1, stronger effect = lower value 0.945 | locus YIL125W, strain kgd1, stronger effect = lower value 0.983 | locus YJR066W, strain TOR1, stronger effect = lower value 0.982
0.0616 (active) and 0.946 (inactive): locus YJL095W, strain BCK1, stronger effect = lower value
active: locus YAL013W, strain DEP1, stronger effect = lower value 0.0553 | locus YAL021C, strain ccr4, stronger effect = lower value 0.064 | locus YAL026C, strain drs2, stronger effect = lower value 0.0617 | locus YAL030W, strain snc1, stronger effect = lower value 0.076 | locus YBL061C, strain skt5, stronger effect = lower value 0.0714 | locus YBR009C, strain hhf1, stronger effect = lower value 0.0875 | locus YBR021W, strain FUR4, stronger effect = lower value 0.089 | locus YBR023C, strain chs3, stronger effect = lower value 0.0792 | locus YBR171W, strain sec66, stronger effect = lower value 0.17 | locus YBR229C, strain ROT2, stronger effect = lower value 0.0488 | locus YBR231C, strain swc5, stronger effect = lower value 0.0847 | locus YBR279W, strain paf1, stronger effect = lower value 0.265 | locus YCL011C, strain gbp2, stronger effect = lower value 0.0699 | locus YCL016C, strain dcc1, stronger effect = lower value 0.203 | locus YCL029C, strain bik1, stronger effect = lower value 0.0627 | locus YCL069W, strain vba3, stronger effect = lower value 0.11 | locus YCR088W, strain abp1, stronger effect = lower value 0.107 | locus YDL005C, strain med2, stronger effect = lower value 0.11 | locus YDL035C, strain GPR1, stronger effect = lower value 0.0517 | locus YDL040C, strain nat1, stronger effect = lower value 0.479 | locus YDL074C, strain BRE1, stronger effect = lower value 0.0809 | locus YDL101C, strain DUN1, stronger effect = lower value 0.0611 | locus YDL185W, strain tfp1, stronger effect = lower value 0.124 | locus YDL192W, strain arf1, stronger effect = lower value 0.0614 | locus YDR001C, strain nth1, stronger effect = lower value 0.216 | locus YDR069C, strain doa4, stronger effect = lower value 0.0706 | locus YDR101C, strain arx1, stronger effect = lower value 0.0624 | locus YDR137W, strain rgp1, stronger effect = lower value 1.41 [resistant] | locus YDR159W, strain sac3, stronger effect = lower value 0.105 | locus YDR162C, strain NBP2, stronger effect = lower value 0.0484 | locus YDR195W, strain ref2 0.235 | locus YDR297W, strain sur2, stronger effect = lower value 0.0942 | locus YDR318W, strain mcm21, stronger effect = lower value 0.0641 | locus YDR334W, strain swr1, stronger effect = lower value 0.0931 | locus YDR335W, strain msn5, stronger effect = lower value 0.093 | locus YDR388W, stronger effect = lower value 0.055 | locus YDR392W, strain spt3, stronger effect = lower value 0.0803 | locus YDR502C, strain sam2, stronger effect = lower value 0.0655 | locus YEL003W, strain gim4, stronger effect = lower value 0.133 | locus YEL037C, strain rad23, stronger effect = lower value 0.099 | locus YEL061C, strain CIN8 (second series), stronger effect = lower value 0.3 | locus YEL061C, strain CIN8, stronger effect = lower value 0.0516 | locus YER015W, strain faa2, stronger effect = lower value 0.143 | locus YER016W, strain bim1, stronger effect = lower value 0.218 | locus YER110C, stronger effect = lower value 0.0804 | locus YER111C, strain swi4, stronger effect = lower value 0.529 | locus YER155C, strain BEM2 (second series), stronger effect = lower value 0.851 | locus YER155C, strain BEM2, stronger effect = lower value 0.0653 | locus YER167W, strain BCK2, stronger effect = lower value 0.0512 | locus YFR010W, strain ubp6, stronger effect = lower value 0.0804 | locus YGL078C, strain dbp3, stronger effect = lower value 0.919 | locus YGL086W, strain mad1, stronger effect = lower value 0.0596 | locus YGL167C, strain pmr1, stronger effect = lower value 0.244 | locus YGL173C, strain kem1, stronger effect = lower value 0.497 | locus YGL227W, strain vid30, stronger effect = lower value 0.144 | locus YGL240W, strain doc1, stronger effect = lower value 0.228 | locus YGL248W, strain PDE1, stronger effect = lower value 0.0492 | locus YGL253W, strain hxk2, stronger effect = lower value 0.0662 | locus YGR135W, strain pre9, stronger effect = lower value 0.069 | locus YGR252W, strain gcn5, stronger effect = lower value 0.178 | locus YHR013C, strain ard1, stronger effect = lower value 0.134 | locus YHR027C, strain rpn1, stronger effect = lower value 0.109 | locus YHR079C, strain IRE1 (second series), stronger effect = lower value 0.0584 | locus YHR094C, strain hxt1, stronger effect = lower value 0.0617 | locus YHR129C, strain ARP1, stronger effect = lower value 0.0567 | locus YHR142W, strain chs7, stronger effect = lower value 0.08 | locus YHR200W, strain rpn10, stronger effect = lower value 0.0639 | locus YIL066C, strain RNR3, stronger effect = lower value 0.0508 | locus YIL073C, strain SPO22, stronger effect = lower value 0.106 | locus YIR030C, strain dcg1, stronger effect = lower value 0.0601 | locus YJL092W, strain hpr5, stronger effect = lower value 0.193 | locus YJL095W, strain BCK1 (second series), stronger effect = lower value 0.0616 | locus YJL115W, strain asf1, stronger effect = lower value 0.262 | locus YJL129C, strain trk1, stronger effect = lower value 0.158 | locus YJL134W, strain LCB3, stronger effect = lower value 0.0524 | locus YJL154C, strain vps35, stronger effect = lower value 0.095 | locus YJL164C, strain tpk1, stronger effect = lower value 0.0775 | locus YJL166W, strain qcr8, stronger effect = lower value 0.0887 | locus YJL168C, strain set2, stronger effect = lower value 0.0577 | locus YJL187C, strain SWE1 (second series), stronger effect = lower value 0.0519 | locus YJR043C, strain POL32, stronger effect = lower value 0.064
0.0542 (active) and 0.924 (inactive): locus YHR030C, strain SLT2, stronger effect = lower value
